Article PMC7819943, “Rice protein-binding microarrays: a tool to detect cis-acting elements near promoter regions in rice”
Over roughly 68,000 sequences, “fluorescence intensity (a.u.)” has its median near 9,100; the highest 2% begin near 16,000. This is one part of a sample in which the highest values are shown more often than they occur.

These sequences were tested against OsWRKY34 (Oryza sativa, UniProt Q0JBA9 1-250) (assay: protein-binding microarray (RPBM); PBS, 2% BSA, 51.3 ng/ul salmon testes DNA, 50 uM zinc acetate, 200 nM TF, 25 C, 1 h; high values mean tight binding). Conditions: protein: recombinant; tags: N-terminal polyhistidine and DsRed monomer fusion (pET32a); label: CyDye5-dUTP incorporated in the synthesized complementary strand; 3' TTTTT single-stranded linker to array surface; dsDNA, one strand shown.
Procedure, shortened: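 Ni–NTA purification followed expression in E. coli BL21-CodonPlus of transcription factors fused N-terminally to a polyhistidine tag and DsRed. At 200 nM in PBS with 2% BSA, salmon testes DNA and 50 µM zinc acetate, the protein was incubated for 1 h at 25 °C with a custom Agilent array that had been primer-extended with Cy5-dUTP and blocked with 2% BSA. After washing, the array was read on an Axon 4000B scanner. The binding signal is per-feature fluorescence intensity in arbitrary units.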

Chain of OsWRKY34 (Q0JBA9 entry or part of it): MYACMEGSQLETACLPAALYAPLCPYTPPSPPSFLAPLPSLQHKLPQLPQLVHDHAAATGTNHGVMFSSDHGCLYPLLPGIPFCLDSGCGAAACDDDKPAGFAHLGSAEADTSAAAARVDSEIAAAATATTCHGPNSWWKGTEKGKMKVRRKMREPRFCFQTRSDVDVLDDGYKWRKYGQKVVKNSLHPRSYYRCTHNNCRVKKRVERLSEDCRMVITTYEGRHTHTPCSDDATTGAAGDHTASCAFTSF

In order of rising binding signal:
1. GACGAGACCGACGCCGTCATCCTCCTTCTCACGCTACCATCGGAGTCACCTAGTGCAG  8040 fluorescence intensity (a.u.)
2. CAGAGTGCAAGCCAATCATCGCCACCACGCTACGCTACACCGGAGTCACCTAGTGCAG  8130 fluorescence intensity (a.u.)
3. TAGCAACTCCGTTCTTTTTCTTCTTTTCTCTCACTCACTCCGGAGTCACCTAGTGCAG  8360 fluorescence intensity (a.u.)
4. CCTCTACGCGCGGCCAACGCCGCCGCCGCCGCCGCCGCTCCGGAGTCACCTAGTGCAG  8370 fluorescence intensity (a.u.)
5. ACGACGACGACGACGACGCAACCCCGCGGCGCGCGCCGGCCGGAGTCACCTAGTGCAG  8430 fluorescence intensity (a.u.)
6. CCACCAGCGATTTGGCCCGATCTCATCCCACCAGCGATTTCGGAGTCACCTAGTGCAG  8430 fluorescence intensity (a.u.)
7. CACCGGTTCTTCGCCTTCGTCACCGTCGCCGGCGGCGCCACGGAGTCACCTAGTGCAG  8450 fluorescence intensity (a.u.)
8. CTCGCTTCTTCTTCCTTCTTTCCGTCCTCGCCGCCCCGCGCGGAGTCACCTAGTGCAG  8470 fluorescence intensity (a.u.)
9. AGGCTCTATTGGTTTCTCCTCTGTACATACAGTAGTAGTCCGGAGTCACCTAGTGCAG  8640 fluorescence intensity (a.u.)
10. CACAGCTTCTTAATTACTCCACCTTAATTAATCGATTAATCGGAGTCACCTAGTGCAG  8680 fluorescence intensity (a.u.)
11. TATATACTTTCATGGGTCTATATTTATATGTATGTATACACGGAGTCACCTAGTGCAG  8690 fluorescence intensity (a.u.)
12. CCGCCGCCGCTCGCCGCCGCATTGCGTTACTCGAGCTCGCCGGAGTCACCTAGTGCAG  8710 fluorescence intensity (a.u.)
13. GTCACTTCTCCTTTTTTTTTGGCATGCAATAGACTTCCTTCGGAGTCACCTAGTGCAG  8780 fluorescence intensity (a.u.)
14. TTCTACACTCTCTTGATCAGCTCTCACCACTATGTACACTCGGAGTCACCTAGTGCAG  8860 fluorescence intensity (a.u.)
15. TTCGGGTTCAATTTCAGGTTCAGTCGCTTGCTTGGTGCTTCGGAGTCACCTAGTGCAG  8960 fluorescence intensity (a.u.)
16. GTTCCAGCCGCGTTTCCTCTCGCGGCGGCCTCGCCATTTCCGGAGTCACCTAGTGCAG  9070 fluorescence intensity (a.u.)
17. CCCACACCACCTCGCCCAATTAAACCCTCACCCATTCTTTCGGAGTCACCTAGTGCAG  9140 fluorescence intensity (a.u.)
18. CCCCTCGAGTCTGATCCTCCCACTACCAACGTCCACCGGCCGGAGTCACCTAGTGCAG  9210 fluorescence intensity (a.u.)
19. CCTTGACCGTTCCCAGAAAGGTTGACCGTTGTCCGTCACTCGGAGTCACCTAGTGCAG  9240 fluorescence intensity (a.u.)
20. TGGTCTGGCAGTTTTTGAGACGGGGAGTTGACTCAGATATCGGAGTCACCTAGTGCAG  9260 fluorescence intensity (a.u.)
21. TCCCTCTCTCTCTCTCTCTTCGTTTCCGCGCGCGCGCGCGCGGAGTCACCTAGTGCAG  9340 fluorescence intensity (a.u.)
22. CTCGCCTCTAGGGTTCCGCCGTTTTCCGCGGCGCGCCACCCGGAGTCACCTAGTGCAG  9410 fluorescence intensity (a.u.)
23. TCGGTTTCATACGTGGGGTCTGTTGGTGGAGGTGTTGCCACGGAGTCACCTAGTGCAG  9440 fluorescence intensity (a.u.)
24. TGATCGCTCGCCGCCGCGGCCGCTCTCCCGCCGGCGCCGCCGGAGTCACCTAGTGCAG  9560 fluorescence intensity (a.u.)
25. TTACTATACTATTAATATCTGATCACACCTGTCATACACACGGAGTCACCTAGTGCAG  9710 fluorescence intensity (a.u.)
26. CCACGCCACGCGCCGCTCTCACTCGGTCACTCTCACTCTTCGGAGTCACCTAGTGCAG  9750 fluorescence intensity (a.u.)
27. ATGCCGCTCTATCTCTCTCTCTCTCTCTCTCTCTCTCTCTCGGAGTCACCTAGTGCAG  9760 fluorescence intensity (a.u.)
28. CGCCGCCGCCGCCGCCGCCGCGCTCGCTCGCTCGCTTCTTCGGAGTCACCTAGTGCAG  10200 fluorescence intensity (a.u.)
29. CTCTTATAACCACTTCTTTTTAAATCATTTGTTTATATGTCGGAGTCACCTAGTGCAG  10200 fluorescence intensity (a.u.)
30. ATTCCGTTAGCATTTGTCCTGCCATGGCCTATTCTGCCAGCGGAGTCACCTAGTGCAG  10400 fluorescence intensity (a.u.)
31. TACTGTCTGTCAACACACTTCATGATTTCTCATCAAATATCGGAGTCACCTAGTGCAG  10400 fluorescence intensity (a.u.)
32. CATCTCCTCCGTTTTCCGCGCACATGTTTTTTAAACTGCTCGGAGTCACCTAGTGCAG  10400 fluorescence intensity (a.u.)
33. AAAAGCCGGTCTCCTTCATCTTCCCGTCCGTAAACCCTAACGGAGTCACCTAGTGCAG  10600 fluorescence intensity (a.u.)
34. CACCCTCGTTTCCACCCGCGCCCGCGCGCCGCGCGCCACTCGGAGTCACCTAGTGCAG  10800 fluorescence intensity (a.u.)
35. CTCCACTGCTCTGATGCTCTCTCTCTCTCTCTCTTCACGCCGGAGTCACCTAGTGCAG  10800 fluorescence intensity (a.u.)
36. TTTTTTTCGGTCTCAATATTTTTTTTTCTCACGTCTTTCGCGGAGTCACCTAGTGCAG  10800 fluorescence intensity (a.u.)
37. TCTACGGGTATCCCGCGTCGACAATATTCCCATGCATTTACGGAGTCACCTAGTGCAG  10900 fluorescence intensity (a.u.)
38. CATGTTGTTCTGTTTGATGTTGCCCACTACGGTCTTTAGTCGGAGTCACCTAGTGCAG  10900 fluorescence intensity (a.u.)
39. GCGTGTTTTTCTACCCGATCGACCTTCTGATTTTGGCTATCGGAGTCACCTAGTGCAG  11100 fluorescence intensity (a.u.)
40. GTTGGGGTTCGTCGTCTTGGTCTTGGGTCTTCTTCGTCCCCGGAGTCACCTAGTGCAG  11600 fluorescence intensity (a.u.)
41. AGGACGATGGGCGCGATGGGATTTGTTCTTGACTGTTTTACGGAGTCACCTAGTGCAG  12000 fluorescence intensity (a.u.)
42. TCCTATGTTTTTCCTGCGGTCCAATCAAACGGTCATTCTTCGGAGTCACCTAGTGCAG  12300 fluorescence intensity (a.u.)
43. TACTCAATGTCTAATGGGGTGTTTGGATGGGACTAATTTTCGGAGTCACCTAGTGCAG  13000 fluorescence intensity (a.u.)
44. CGTTTGTACTGTGTGGTGGTTGGTGATTGGGTGTTGTGCCCGGAGTCACCTAGTGCAG  13900 fluorescence intensity (a.u.)
45. GGTGCGTGTTCGGGATGGGGTTCGGGTTCAATTTCAGGTTCGGAGTCACCTAGTGCAG  16700 fluorescence intensity (a.u.)
46. GGGCGGTTCTTCTTCTTCGTCTTCGTCTTGGCGCCGGTCGCGGAGTCACCTAGTGCAG  17200 fluorescence intensity (a.u.)
47. CCGCCGCCGTTCCGTTTTTTCTCTCTCGCGCCGCCGCCAGCGGAGTCACCTAGTGCAG  17300 fluorescence intensity (a.u.)
48. AGCCAGTTTTCTCCACCCTCGTTTTCCGCGCACATGTTTTCGGAGTCACCTAGTGCAG  17600 fluorescence intensity (a.u.)
49. CTCTCTCTCTCTCTCTCTCTCTCTCTCTTCGCCGCGCGGCCGGAGTCACCTAGTGCAG  18300 fluorescence intensity (a.u.)
50. AAATTAACCACACTCGCGCCGCCATTCTCTTCTTCTTCTTCGGAGTCACCTAGTGCAG  20600 fluorescence intensity (a.u.)
51. CGATACTTTCATGGGTGGGTCCTATGTTGCACGGTTGGTTCGGAGTCACCTAGTGCAG  22900 fluorescence intensity (a.u.)
52. CGCCTCTTTTCGTTTCGTTTCGCCGCCCGCTTCCGCCGCGCGGAGTCACCTAGTGCAG  23300 fluorescence intensity (a.u.)
53. TATATATATATATATATATATATATCTGATGCTCTCTTGCCGGAGTCACCTAGTGCAG  31700 fluorescence intensity (a.u.)
54. TCTACGCCGCCGGCGGCGGCGGCGGCGGCAACTGCGGCGCCGGAGTCACCTAGTGCAG  47800 fluorescence intensity (a.u.)
